Data as given in PubChem BioAssay (NCATS).
Results filed as inconclusive are left out. Active and inactive are the calls of the source. Unless noted, calls come from the whole dose curve; as a rule, active = well fitted curve in the direction sought with a large enough effect; inconclusive = small, poorly fitted or top-dose-only effect, or another doubt; inactive = no such curve, though single readings can be large; an effect the other way counts as inactive or inconclusive.

How the values were obtained:
[1] = molecular target: Lysosomal acid glucosylceramidase (Homo sapiens) (UniProt P04062); experiment: Glucocerebrosidase-p2 (AID 348; in the data active = potency below about 10 µM; note: potency is the fitted concentration of half-maximal effect); settings: purified GBA, blue fluorogenic substrate, 40 min
Chain of Lysosomal acid glucosylceramidase (Homo sapiens) (P04062 whole entry, looked up): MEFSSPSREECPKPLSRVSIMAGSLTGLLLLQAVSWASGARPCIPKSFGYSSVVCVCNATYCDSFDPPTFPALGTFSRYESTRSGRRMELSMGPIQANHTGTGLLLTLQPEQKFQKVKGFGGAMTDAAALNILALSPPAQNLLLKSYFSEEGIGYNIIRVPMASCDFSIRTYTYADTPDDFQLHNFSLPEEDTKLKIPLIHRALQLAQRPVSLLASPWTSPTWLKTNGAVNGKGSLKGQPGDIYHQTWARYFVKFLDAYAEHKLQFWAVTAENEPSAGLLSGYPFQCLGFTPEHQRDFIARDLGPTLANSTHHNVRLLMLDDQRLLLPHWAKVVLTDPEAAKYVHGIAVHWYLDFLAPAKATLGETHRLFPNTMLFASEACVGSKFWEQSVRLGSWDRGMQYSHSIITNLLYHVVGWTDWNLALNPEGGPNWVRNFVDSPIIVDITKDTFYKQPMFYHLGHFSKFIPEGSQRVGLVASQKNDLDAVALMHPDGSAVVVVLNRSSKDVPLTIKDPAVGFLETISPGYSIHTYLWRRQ
Method in brief: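 Compounds titrated from 0.6 nM upwards against 0.2 nM enzyme in pH 5.9 citric acid/KH2PO4, taurocholate, tween-20; blue fluorogenic substrate 80 uM, 40 min room temperature, stopped and read Ex 365/Em 440 for AC50.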

[2] = AP1 Signaling Pathway (AID 357; active = well fitted curve in either direction with a large enough effect, not every such curve was filed as active; note: % is set by controls: 0 for no effect and ±100 for the full control effect); settings: ME-180 AP-1-bla reporter, EGF-induced, beta-lactamase ratio, 5 h; at 7.69 µM (top of the series) unless noted
Method in brief: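 ME-180 cells with beta-lactamase reporter under AP-1 response element, stimulated with EC50 EGF; compounds tested in titration series, 5 h at 37 °C. CCF4 substrate added 2.5 h at room temperature; 460/530 nm emission ratio gave %activity and AC50.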

[3] = molecular target: Cytochrome P450 1A2 (Homo sapiens) (UniProt P05177); experiment: p450-cyp1a2 (AID 410; calls by dose curve; note: potency is the fitted concentration of half-maximal effect); settings: recombinant CYP1A2, luciferin-ME demethylation, luminescence; series mostly up to 57 µM
Chain of Cytochrome P450 1A2 (Homo sapiens) (P05177 whole entry, looked up): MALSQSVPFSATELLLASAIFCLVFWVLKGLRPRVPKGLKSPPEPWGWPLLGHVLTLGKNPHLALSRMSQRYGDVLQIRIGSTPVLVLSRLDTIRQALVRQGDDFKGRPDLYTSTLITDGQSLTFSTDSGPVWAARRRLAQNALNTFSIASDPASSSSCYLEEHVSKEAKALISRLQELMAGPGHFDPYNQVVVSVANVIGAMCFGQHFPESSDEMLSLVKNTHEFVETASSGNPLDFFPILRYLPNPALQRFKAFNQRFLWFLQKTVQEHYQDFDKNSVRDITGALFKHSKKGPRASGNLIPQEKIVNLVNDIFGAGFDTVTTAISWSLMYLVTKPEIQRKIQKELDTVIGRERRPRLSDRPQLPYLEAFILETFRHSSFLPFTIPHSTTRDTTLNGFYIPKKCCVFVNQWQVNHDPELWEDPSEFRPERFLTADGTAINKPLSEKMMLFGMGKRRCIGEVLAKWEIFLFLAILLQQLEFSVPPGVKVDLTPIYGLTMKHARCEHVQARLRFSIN
Method in brief: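 Inhibition was calculated relative to 57 uM furafylline (full inhibition). The reaction used human CYP1A2 at 20nM with Luciferin-ME at its Km, 100uM, driven by an NADPH-regenerating system for 60 min at room temperature.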

[4] = NFAT Signaling Pathway (AID 444; active = well fitted curve in either direction with a large enough effect, not every such curve was filed as active;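 note: carbachol stimulus at about its EC50 of 1 µM final; % is set by controls: 0 for no effect and ±100 for the full control effect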); settings: Jurkat NFAT-bla M1, carbachol, beta-lactamase ratio, 5 h; at 7.69 µM (top of the series) unless noted
Method in brief: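 Read-out: CCF4 FRET ratio (460 nm/530 nm) after 1 h RT dye loading, used for %activity and AC50 from titration series. Cells: Jurkat NFAT-β-lactamase/M1 line, treated with compound plus 1 uM carbachol for 5 h, 37 °C.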

[5] = Stat Signaling Pathway (AID 446; active = well fitted curve in either direction with a large enough effect, not every such curve was filed as active;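 note: ME-180 cervical cancer cells given 40 pM IL-6 alongside compound; SIE-controlled beta-lactamase reporter measured as 460/530 nm FRET emission ratio; % is set by controls: 0 for no effect and ±100 for the full control effect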); settings: ME-180 SIE beta-lactamase reporter, IL-6 stimulated, 5 h; at 7.69 µM (top of the series) unless noted
Method in brief: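 ME-180 SIE-bla cells; overnight plating; cpd + IL-6 40 pM, 5 h, 37 C; LiveBLAzer 2.5 h RT; 460/530 nm emission ratio. Normalized to 300 pM IL-6 and 125 nM JAK inhibitor controls.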

[6] = molecular target: Glucocorticoid receptor (Homo sapiens) (UniProt P04150); experiment: GR-GFP Redistribution (AID 450;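 active = compounds whose dose series gives a full or clear partial fitted curve of increased nuclear translocation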; note: potency is the fitted concentration of half-maximal effect); settings: U2OS GR-GFP nuclear translocation, laser cytometry, 2 h
Chain of Glucocorticoid receptor (Homo sapiens) (P04150 whole entry, looked up, the tested form may be a part): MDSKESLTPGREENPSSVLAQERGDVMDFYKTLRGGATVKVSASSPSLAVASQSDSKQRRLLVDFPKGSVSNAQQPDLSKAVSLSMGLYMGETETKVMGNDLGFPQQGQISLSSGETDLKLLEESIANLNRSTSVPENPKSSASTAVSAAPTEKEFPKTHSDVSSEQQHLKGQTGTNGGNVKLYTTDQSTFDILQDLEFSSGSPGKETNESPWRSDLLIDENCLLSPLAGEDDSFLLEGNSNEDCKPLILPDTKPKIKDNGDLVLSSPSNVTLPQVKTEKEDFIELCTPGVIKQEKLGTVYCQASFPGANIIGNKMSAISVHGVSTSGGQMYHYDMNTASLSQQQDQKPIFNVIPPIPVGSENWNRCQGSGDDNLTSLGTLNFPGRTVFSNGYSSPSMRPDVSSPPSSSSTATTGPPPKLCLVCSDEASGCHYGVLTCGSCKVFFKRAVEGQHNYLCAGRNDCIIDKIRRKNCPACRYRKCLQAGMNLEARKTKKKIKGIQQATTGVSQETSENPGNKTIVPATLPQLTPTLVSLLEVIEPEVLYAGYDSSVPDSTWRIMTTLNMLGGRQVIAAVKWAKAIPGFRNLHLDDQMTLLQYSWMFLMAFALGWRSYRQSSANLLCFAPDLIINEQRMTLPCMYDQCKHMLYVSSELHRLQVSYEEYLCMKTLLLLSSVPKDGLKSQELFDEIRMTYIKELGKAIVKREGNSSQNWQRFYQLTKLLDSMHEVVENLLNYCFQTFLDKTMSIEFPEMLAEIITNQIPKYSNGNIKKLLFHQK

[7] = molecular target: Glucocorticoid receptor (Homo sapiens) (UniProt P04150); experiment: GR-EFC Redistribution (AID 451; calls by dose curve; note: potency is the fitted concentration of half-maximal effect); settings: CHO-K1 GR-EFC translocation, beta-gal luminescence, 2 h
Method in brief: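 Translocation of GR-ED fusion to nuclear EA restores b-gal, read by luminescence after 1 h room-temperature detection. Engineered CHO-K1 biosensor cells, 1,000/well, exposed 2 h at 37 C to titrations up to 46 uM final.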

[8] = molecular target: Mitogen-activated protein kinase 10 (Mus musculus) (UniProt Q61831); experiment: JNK3 AlphaScreen Assay (AID 530; active = well fitted curve in either direction with a large enough effect, not every such curve was filed as active;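 note: kinase came from lysate of stimulated human HepG2 cells; signal reports phosphorylation of biotinylated GST-cJun 1-79 at Ser73 with 10 µM ATP; % is set by controls: 0 for no effect and ±100 for the full control effect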); settings: JNK3 lysate, c-Jun phosphorylation; series mostly up to 57.1 µM
Method in brief: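 Room-temperature AlphaScreen kinase assay; pre-activated HepG2 lysate as JNK3 source, biotin-GST-cJun(1-79) substrate, 10 uM ATP, compound 15 min preincubation.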

[9] = qHTS Assay for Lipid Storage Modulators (AID 1519; calls by dose curve); settings: Drosophila S3 cells, BODIPY lipid droplet/cell ratio, laser cytometry, cells loaded with oleic acid; for activity change, negative = inhibition: at 57.5 µM (top of the series)
Method in brief: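 Cells seeded at 5,000 per well were treated with compounds over a concentration series and loaded with oleic acid (400 uM, as added). Lipid droplet fluorescence (488 nm excitation, 500-530 nm channel) was read by laser-scanning cytometry and normalized to 20 uM Triacsin C.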

[10] = molecular target: Dual specificity protein kinase CLK4 (Homo sapiens) (UniProt Q9HAZ1); experiment: qHTS Assay for Inhibitors of CDC-like Kinase 4 (ADP-FP Assay) (AID 1795); settings: Transcreener ADP fluorescence polarization; series mostly up to 50 µM; note: % is set by controls: 0 for no effect and ±100 for the full control effect; nearly all actives have a fitted effect of over 60% in size
Chain of Dual specificity protein kinase CLK4 (Homo sapiens) (Q9HAZ1 whole entry, looked up): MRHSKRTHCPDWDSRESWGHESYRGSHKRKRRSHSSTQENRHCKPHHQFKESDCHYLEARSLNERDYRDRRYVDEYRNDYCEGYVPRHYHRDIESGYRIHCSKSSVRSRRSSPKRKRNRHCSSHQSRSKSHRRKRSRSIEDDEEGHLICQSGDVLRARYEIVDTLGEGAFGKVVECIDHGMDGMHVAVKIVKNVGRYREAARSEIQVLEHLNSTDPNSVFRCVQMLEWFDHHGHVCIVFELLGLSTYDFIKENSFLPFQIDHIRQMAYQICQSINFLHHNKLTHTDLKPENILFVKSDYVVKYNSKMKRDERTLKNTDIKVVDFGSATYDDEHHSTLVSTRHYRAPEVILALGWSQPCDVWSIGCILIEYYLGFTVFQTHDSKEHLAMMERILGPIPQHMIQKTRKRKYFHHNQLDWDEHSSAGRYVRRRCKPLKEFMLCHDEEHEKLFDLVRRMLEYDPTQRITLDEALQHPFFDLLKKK
Method in brief: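 Recombinant human Clk4 (6.25 nM) phosphorylated RS repeat peptide (100 uM) with 1 uM ATP in Tris pH 7.5/MgCl2/EGTA/DTT/Triton buffer for one hour. ADP was quantified by Transcreener competitive fluorescence polarization against an ADP calibration curve.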

[11] = molecular target: Ubiquitin carboxyl-terminal hydrolase 1 (Homo sapiens) (UniProt O94782); experiment: Inhibitors of USP1/UAF1: Pilot qHTS (AID 504865); settings: purified USP1/UAF1, Ub-rhodamine cleavage fluorescence; series mostly up to 54.9 µM;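 note: rhodamine fluorescence freed from ubiquitin-rhodamine substrate followed over time; top concentration of the series differs between compounds; % is set by controls: 0 for no effect and ±100 for the full control effect; nearly all actives have a fitted effect of over 35% in size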
Chain of Ubiquitin carboxyl-terminal hydrolase 1 (Homo sapiens) (O94782 whole entry, looked up): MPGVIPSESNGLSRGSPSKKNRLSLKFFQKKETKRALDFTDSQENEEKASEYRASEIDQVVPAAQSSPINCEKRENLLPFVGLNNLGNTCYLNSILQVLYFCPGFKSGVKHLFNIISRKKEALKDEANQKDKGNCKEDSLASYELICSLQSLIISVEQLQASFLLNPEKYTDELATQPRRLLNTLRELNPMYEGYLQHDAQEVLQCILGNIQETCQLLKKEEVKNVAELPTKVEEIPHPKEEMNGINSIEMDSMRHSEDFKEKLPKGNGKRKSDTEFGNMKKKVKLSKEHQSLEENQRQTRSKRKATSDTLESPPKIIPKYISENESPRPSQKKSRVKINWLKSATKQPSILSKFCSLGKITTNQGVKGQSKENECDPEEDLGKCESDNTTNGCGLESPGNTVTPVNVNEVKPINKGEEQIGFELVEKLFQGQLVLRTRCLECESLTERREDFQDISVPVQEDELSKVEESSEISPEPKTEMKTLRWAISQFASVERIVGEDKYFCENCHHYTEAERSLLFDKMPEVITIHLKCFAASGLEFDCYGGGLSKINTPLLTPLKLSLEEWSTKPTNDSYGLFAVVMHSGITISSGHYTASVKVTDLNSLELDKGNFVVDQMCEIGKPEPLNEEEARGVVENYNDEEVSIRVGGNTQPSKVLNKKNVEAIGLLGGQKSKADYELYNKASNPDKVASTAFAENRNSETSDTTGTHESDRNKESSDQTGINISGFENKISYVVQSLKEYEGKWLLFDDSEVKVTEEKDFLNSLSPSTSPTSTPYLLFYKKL
Method in brief: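 USP1/UAF1 complex (1nM) preincubated with compound 15 min at room temperature, then Ub-Rho substrate (150nM final) added. Fluorescence read kinetically at 480/540 nm, 6 reads every 60 seconds. Buffer: 50mM HEPES pH 7.8, 0.5mM EDTA, 0.1 mg/ml BSA, 1mM TCEP, 0.01% Tween-20.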

[12] = Primary qHTS for small molecule stabilizers of the endoplasmic reticulum resident proteome: Secreted ER Calcium Modulated Protein (SERCaMP) assay (AID 1508630); settings: SH-SY5Y GLuc-SERCaMP (Gaussia luciferase released on ER calcium loss) secretion, thapsigargin, luminescence; series mostly up to 38.4 µM; note: % is set by controls: 0 for no effect and ±100 for the full control effect
Method in brief: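 GLuc-SERCaMP-expressing SH-SY5Y cells, pretreated 16 h with compound, are challenged with thapsigargin to empty ER calcium stores; after 4 h, coelenterazine is added directly to the medium and luminescence is imaged.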

[13] = molecular target: Cytochrome P450 3A4 (Homo sapiens) (UniProt P08684); experiment: qHTS Assay for Activators of Cytochrome P450 3A4 (AID 885); settings: recombinant CYP3A4, Luciferin-PPXE luminescence, 60 min; series mostly up to 57.1 µM; note: nearly all actives have a fitted effect of over 65% in size
Chain of Cytochrome P450 3A4 (Homo sapiens) (P08684 whole entry, looked up): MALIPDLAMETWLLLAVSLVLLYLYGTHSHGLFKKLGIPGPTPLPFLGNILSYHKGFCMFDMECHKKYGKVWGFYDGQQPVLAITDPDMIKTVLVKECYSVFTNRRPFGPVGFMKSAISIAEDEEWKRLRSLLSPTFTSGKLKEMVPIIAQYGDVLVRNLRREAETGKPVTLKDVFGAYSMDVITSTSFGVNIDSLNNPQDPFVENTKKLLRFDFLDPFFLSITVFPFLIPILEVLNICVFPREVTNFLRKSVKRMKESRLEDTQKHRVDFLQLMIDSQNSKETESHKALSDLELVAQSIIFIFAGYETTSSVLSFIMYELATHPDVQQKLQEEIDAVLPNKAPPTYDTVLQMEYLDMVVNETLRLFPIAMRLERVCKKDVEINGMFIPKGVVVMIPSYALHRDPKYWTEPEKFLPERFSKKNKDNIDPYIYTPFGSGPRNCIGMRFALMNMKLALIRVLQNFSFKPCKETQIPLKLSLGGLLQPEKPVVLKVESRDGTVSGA
Method in brief: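 20nM CYP3A4 + 25uM Luciferin-PPXE (=KM), 200mM KPO4; cpd 10 min RT; NADPH regen, 60 min RT; stop w/ detection buffer, 20 min; luminescence. Normalized to 57 uM ketoconazole.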

[14] = molecular target: Dual specificity protein kinase CLK4 (Homo sapiens) (UniProt Q9HAZ1); experiment: qHTS Assay for Inhibitors of CDC-like Kinase 4 (Kinase-Glo Assay) (AID 1770); settings: recombinant Clk4, Kinase-Glo ATP depletion luminescence; series mostly up to 66.7 µM; note: % is set by controls: 0 for no effect and ±100 for the full control effect; nearly all actives have a fitted effect of over 65% in size
Method in brief: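 Recombinant human Clk4 (25 nM) phosphorylated RS repeat peptide (100 uM) with 1 uM ATP in Tris pH 7.5/MgCl2/EGTA/DTT/Triton buffer for 4.5 h at room temperature. Residual ATP was quantified by Kinase-Glo luciferase luminescence.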

[15] = molecular target: Cytochrome P450 3A4 (Homo sapiens) (UniProt P08684); experiment: qHTS Assay for Inhibitors and Substrates of Cytochrome P450 3A4 (AID 884); settings: recombinant CYP3A4, Luciferin-PPXE luminescence; series mostly up to 57.1 µM; note: potency is the fitted concentration of half-maximal effect; nearly all actives have a fitted effect of over 50% in size
Method in brief: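 20 nM human CYP3A4 with 25 uM Luciferin-PPXE (at KM) in 200 mM KPO4, preincubated 10 min with compound; NADPH regeneration started a 60 min RT reaction. Luciferin detected by luminescence, normalized to 57 uM ketoconazole as full inhibition.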

[16] = molecular target: 3',5'-cyclic-AMP phosphodiesterase 4B (Homo sapiens) (UniProt Q07343); experiment: qHTS Assay for Inhibitors of PDE-IV (AID 607; active = well fitted activation curve with a large enough effect in the main read-out, with a control signal flat, not every such curve was filed as active; note: % of control where 0% means no effect); settings: HEK293 ACTOne CNG channel cells, membrane potential fluorescence; series mostly up to 22.9 µM
Chain of 3',5'-cyclic-AMP phosphodiesterase 4B (Homo sapiens) (Q07343 whole entry, looked up): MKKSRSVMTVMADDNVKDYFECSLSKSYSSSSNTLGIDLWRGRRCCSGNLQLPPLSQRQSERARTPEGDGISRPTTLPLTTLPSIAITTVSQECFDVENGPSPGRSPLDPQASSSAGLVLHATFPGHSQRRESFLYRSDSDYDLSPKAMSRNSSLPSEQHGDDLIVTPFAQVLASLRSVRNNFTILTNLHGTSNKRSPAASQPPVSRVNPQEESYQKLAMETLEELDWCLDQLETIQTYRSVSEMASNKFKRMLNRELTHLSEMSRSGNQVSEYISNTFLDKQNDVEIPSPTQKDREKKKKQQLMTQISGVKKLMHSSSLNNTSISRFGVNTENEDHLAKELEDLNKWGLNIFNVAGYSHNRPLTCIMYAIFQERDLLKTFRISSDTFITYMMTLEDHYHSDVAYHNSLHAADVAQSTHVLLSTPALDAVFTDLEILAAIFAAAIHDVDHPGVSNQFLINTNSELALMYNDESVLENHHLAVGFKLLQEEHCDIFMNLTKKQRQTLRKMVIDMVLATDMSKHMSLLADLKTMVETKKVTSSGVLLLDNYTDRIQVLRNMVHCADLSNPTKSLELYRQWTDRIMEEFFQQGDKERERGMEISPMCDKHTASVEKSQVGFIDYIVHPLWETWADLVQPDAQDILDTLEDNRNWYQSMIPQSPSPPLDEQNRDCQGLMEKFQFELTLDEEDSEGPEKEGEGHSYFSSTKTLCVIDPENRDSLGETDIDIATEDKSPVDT
Method in brief: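 ACTOne HEK293 cells carry a modified cAMP-gated CNG channel and express endogenous PDE4; plated 1000 cells/well, compounds up to 22.9 uM final. Membrane-potential dye fluorescence (ex 535/em 590) was read; parental cells received 10 uM forskolin + 100 uM RO 20-1724.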

[17] = molecular target: Cytochrome P450 2C19 (Homo sapiens) (UniProt P33261); experiment: qHTS Assay for Inhibitors and Substrates of Cytochrome P450 2C19 (AID 899); settings: recombinant CYP2C19, luciferin-H EGE luminescence; series mostly up to 57.1 µM; note: potency is the fitted concentration of half-maximal effect; nearly all actives have a fitted effect of over 60% in size
Chain of Cytochrome P450 2C19 (Homo sapiens) (P33261 whole entry, looked up): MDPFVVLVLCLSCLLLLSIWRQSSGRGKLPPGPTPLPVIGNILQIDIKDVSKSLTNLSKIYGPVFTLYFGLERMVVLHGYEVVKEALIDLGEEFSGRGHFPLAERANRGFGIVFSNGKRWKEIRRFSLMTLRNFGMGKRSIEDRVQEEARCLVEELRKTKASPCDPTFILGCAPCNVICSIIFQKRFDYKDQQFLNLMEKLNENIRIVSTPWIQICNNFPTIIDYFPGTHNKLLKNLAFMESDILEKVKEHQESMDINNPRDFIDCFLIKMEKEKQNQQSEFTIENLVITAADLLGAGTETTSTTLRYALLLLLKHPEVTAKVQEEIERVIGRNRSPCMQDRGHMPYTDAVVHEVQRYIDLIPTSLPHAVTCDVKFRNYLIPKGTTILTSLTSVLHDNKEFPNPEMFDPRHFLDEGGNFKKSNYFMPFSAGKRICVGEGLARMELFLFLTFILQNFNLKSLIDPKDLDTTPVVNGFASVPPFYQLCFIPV
Method in brief: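 Reactions contain 5nM enzyme, 10uM Luciferin-H EGE (KM) and 50mM KPO4; compound preincubates 10 min at 37C, NADPH regeneration starts turnover for 60 min. Luminescence after detection reagent gives activity.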

[18] = measured here: cell count channel max response
[19] = measured here: lipid channel max response

SMILES | Potency [1] | activity change, negative = inhibition [2] | Potency [3] | activity change, negative = inhibition [4] | activity, negative = inhibition [5] | Potency [6] | Potency [7] | outcome [8] | activity change, negative = inhibition [9] | max response [9, 18] [%] | max response [9, 19] [%] | Potency [10] | Potency [11] | Potency [12] | Potency [13] | Potency [14] | Potency [15] | Potency [16] | Potency [17]
Cc1noc(C)c1-c1cc(Nc2ccccc2)ncn1 | > 11.4 µM (inactive) | -11.6% (inactive) | 1.26 µM (active) | -3.87% (inactive) | -5.08% (inactive) | > 46 µM (inactive) | > 46 µM (inactive) | inactive | 4.92% (inactive) | 15.2 | 17.9 | inactive | inactive | inactive |  |  |  |  | 
O=c1c(-c2cccs2)nc2cnc(N3CCOCC3)nc2n1-c1ccccc1 |  | 25.6% (inactive) | 5.01 µM (active) | 2.23% (inactive) |  | > 9.22 µM (inactive) | > 46 µM (inactive) |  | -15.1% (inactive) | 13.7 | -6.13 | inactive |  | inactive | inactive | inactive |  |  | 
c1csc(CNc2ccnc(-c3ccoc3)n2)c1 | > 11.4 µM (inactive) | 8.64% (inactive) | 1 µM (active) | -0.203% (inactive) | 10.3% (inactive) | > 46 µM (inactive) | > 46 µM (inactive) | inactive | 5% (inactive) | 21.1 | 20.9 | inactive | inactive | inactive | inactive | inactive | 7.94 µM (active) |  | 
COc1cccc(-c2cncnc2N(C)Cc2ccco2)c1 | > 11.4 µM (inactive) | -8.71% (inactive) | 10 µM (active) | -25.9% (inactive) | 7.72% (inactive) | > 46 µM (inactive) | > 46 µM (inactive) | inactive | 6.72% (inactive) | 38 | 41.1 | inactive | inactive | inactive | inactive | inactive | 2.51 µM (active) | inactive | 7.94 µM (active)
O=c1cnc2cncnc2n1Cc1ccccc1Cl | > 11.4 µM (inactive) | 8.55% (inactive) | 15.8 µM (active) | -28.3% (inactive) | -5.06% (inactive) | > 9.22 µM (inactive) | > 46 µM (inactive) | inactive | -7.78% (inactive) | -0.667 | -10.1 | inactive | inactive | inactive |  | inactive |  |  | 
COc1cccc(Nc2ncc3nc(C)c(=O)n(CCc4ccccc4)c3n2)c1 | > 11.4 µM (inactive) | -17.7% (inactive) | 5.01 µM (active) | 3.56% (inactive) | -6.89% (inactive) | > 9.22 µM (inactive) | > 46 µM (inactive) | inactive | -2.06% (inactive) | -10.5 | -13.8 |  | inactive | inactive | inactive |  | 7.94 µM (active) |  | 
